# Test results from PubChem BioAssay (NCI).
# Compounds without any hit were thinned out: in the full panel of roughly 79,000, 15% have a hit. Values without a mark were called inactive. Active and inactive are the calls of the source. Rule as the data show it: active = growth inhibition above about 70%; inactive = the rest.
# How the values were obtained:
# [1] = NCI Yeast Anticancer Drug Screen. Data for the rad52 strain (AID 147);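 also: 0% = growth of vehicle-treated control cultures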; settings: S. cerevisiae rad52 mutant growth inhibition, hits give high values
# In short: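 Genetically altered yeast (DNA damage repair defect) treated with compound; inhibition calculated relative to vehicle.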
# [2] = NCI Yeast Anticancer Drug Screen. Data for the wt1 strain (AID 149);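 also: 0% = growth of vehicle-treated wt1 cultures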; settings: S. cerevisiae wt1 strain (SPY 50644) growth inhibition, hits give high values
# In short: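 wt1 strain grown with compound or vehicle; inhibition taken from the growth difference.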
# [3] = NCI Yeast Anticancer Drug Screen. Data for the rad50EPP+ strain (AID 151);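 also: 0% = growth of vehicle-treated control cultures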; settings: S. cerevisiae rad50 mutant strain, hits give high values
# In short: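 Strain rad50EPP+; compound exposure; % growth inhibition vs vehicle.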
# [4] = NCI Yeast Anticancer Drug Screen. Data for the mgt1 strain (AID 153); settings: S. cerevisiae mgt1 mutant growth inhibition, hits give high values
# In short: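 Read-out: yeast growth inhibition vs vehicle control. Strain mgt1, drawn from a panel altered in DNA damage repair or cell cycle control.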
# [5] = NCI Yeast Anticancer Drug Screen. Data for the rad50 strain (AID 155);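 also: 0% = growth of vehicle-only cultures of the same strain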; settings: S. cerevisiae rad50 strain growth inhibition, hits give high values
# In short: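 DNA repair mutant yeast, compound exposure, growth read-out; inhibition is taken relative to vehicle.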
# [6] = NCI Yeast Anticancer Drug Screen. Data for the mec2-1 strain (AID 157); settings: S. cerevisiae mec2-1 strain, hits give high values
# In short: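 Cells of the genetically defined mec2-1 yeast strain are incubated with test compound. Inhibition of growth is calculated against vehicle-treated controls.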
# [7] = NCI Yeast Anticancer Drug Screen. Data for the rad14 strain (AID 159);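 also: 0% = growth of vehicle-treated control cultures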; settings: S. cerevisiae rad14 strain growth inhibition, hits give high values
# In short: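 DNA repair-defective yeast, compound-exposed; % growth inhibition derived by comparison with vehicle-treated controls.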
# [8] = NCI Yeast Anticancer Drug Screen. Data for the sgs1 mgt1 strain (AID 161);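 also: 0% = growth of cultures given vehicle only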; settings: S. cerevisiae sgs1 mgt1 strain, hits give high values
# In short: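 Mutant yeast exposed to compound; growth scored against vehicle-only wells.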
# [9] = NCI Yeast Anticancer Drug Screen. Data for the CLN2oe strain (AID 163);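 also: 0% = growth of vehicle-only control cultures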; settings: S. cerevisiae CLN2oe strain, hits give high values
# In short: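 Strain altered in cell-cycle control, incubated with compound; growth compared to solvent-treated controls.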
# [10] = NCI Yeast Anticancer Drug Screen. Data for the cln2 rad14 strain (AID 165);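 also: 0% = growth equal to vehicle treated cultures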; settings: S. cerevisiae cln2 rad14 strain, hits give high values
# In short: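 The screen exposed genetically defined yeast (cln2 rad14) to test compounds and scored growth inhibition relative to vehicle-treated controls.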
# [11] = NCI Yeast Anticancer Drug Screen. Data for the bub3 strain (AID 167); settings: S. cerevisiae bub3 mutant strain, hits give high values
# In short: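 In this screen, a yeast mutant lacking normal mitotic checkpoint function is challenged with compound. Relative growth versus vehicle gives the inhibition value.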
# [12] = NCI Yeast Anticancer Drug Screen. Data for the wt2 strain (AID 169);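 also: 0% = growth of vehicle-treated yeast cultures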; settings: S. cerevisiae wt2 strain growth inhibition, hits give high values
# In short: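 Steps: yeast strain treated with compound; growth recorded; inhibition calculated relative to cultures given vehicle alone.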
# [13] = NCI Yeast Anticancer Drug Screen. Data for the mlh1 strain (AID 171);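 also: 0% = growth of vehicle-treated control cultures of the same strain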; settings: S. cerevisiae mlh1 strain growth inhibition, hits give high values
# In short: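 Yeast screen: mutant strain plus compound, growth scored against vehicle control wells.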
# [14] = NCI Yeast Anticancer Drug Screen. Data for the sgs1 strain (AID 173);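 also: 0% = growth of vehicle-only control cultures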; settings: S. cerevisiae sgs1 mutant, hits give high values
# In short: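 Inhibition of yeast growth served as the measure. The mutant strain was treated with each compound, and growth was normalised to cultures receiving vehicle alone.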
# [15] = NCI Yeast Anticancer Drug Screen. Data for the rad18 strain (AID 177); settings: S. cerevisiae rad18 mutant growth inhibition, hits give high values
# In short: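 Inhibition values reflect reduced yeast growth compared with vehicle-treated controls, using a strain engineered with a DNA damage repair defect.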
# [16] = at 5.0 µM (retest, dose inferred, filed as 0.5)
# [17] = at 50.0 µM (retest, dose inferred, filed as 5.0)
smiles,measurement,setting,value
N#CN1C2CCC1CC(=O)C2,growth inhibition,[1]; at 1.2 µM,-12%
same,growth inhibition,[1]; at 3.7 µM,-32%
same,growth inhibition,[1]; at 11.0 µM,-21%
same,growth inhibition,[1]; at 33.0 µM,-18%
same,growth inhibition,[1]; at 100.0 µM,-21%
same,growth inhibition,[2]; at 1.2 µM,-25%
same,growth inhibition,[2]; at 3.7 µM,-37%
same,growth inhibition,[2]; at 11.0 µM,-46%
same,growth inhibition,[2]; at 33.0 µM,-53%
same,growth inhibition,[2]; at 100.0 µM,-35%
same,growth inhibition,[3]; at 1.2 µM,-25%
same,growth inhibition,[3]; at 3.7 µM,-35%
same,growth inhibition,[3]; at 11.0 µM,-27%
same,growth inhibition,[3]; at 33.0 µM,-43%
same,growth inhibition,[3]; at 100.0 µM,-33%
same,growth inhibition,[4]; at 1.2 µM,-8%
same,growth inhibition,[4]; at 3.7 µM,-10%
same,growth inhibition,[4]; at 11.0 µM,-13%
same,growth inhibition,[4]; at 33.0 µM,-11%
same,growth inhibition,[4]; at 100.0 µM,-8%
same,growth inhibition,[5]; at 1.2 µM,3%
same,growth inhibition,[5]; at 3.7 µM,1%
same,growth inhibition,[5]; [16],66%
same,growth inhibition,[5]; at 11.0 µM,-34%
same,growth inhibition,[5]; at 33.0 µM,-40%
same,growth inhibition,[5]; [17],99% (active)
same,growth inhibition,[5]; at 50.0 µM,66%
same,growth inhibition,[5]; at 100.0 µM,-24%
same,growth inhibition,[6]; at 1.2 µM,-27%
same,growth inhibition,[6]; at 3.7 µM,-36%
same,growth inhibition,[6]; [16],63%
same,growth inhibition,[6]; at 11.0 µM,-54%
same,growth inhibition,[6]; at 33.0 µM,-24%
same,growth inhibition,[6]; [17],84% (active)
same,growth inhibition,[6]; at 50.0 µM,43.6%
same,growth inhibition,[6]; at 100.0 µM,-36%
same,growth inhibition,[7]; at 1.2 µM,-26%
same,growth inhibition,[7]; at 3.7 µM,-23%
same,growth inhibition,[7]; at 11.0 µM,-13%
same,growth inhibition,[7]; at 33.0 µM,-2%
same,growth inhibition,[7]; at 100.0 µM,8%
same,growth inhibition,[8]; [16],-5%
same,growth inhibition,[8]; [17],-5%
same,growth inhibition,[8]; at 50.0 µM,77.4% (active)
same,growth inhibition,[9]; at 1.2 µM,12%
same,growth inhibition,[9]; at 3.7 µM,7%
same,growth inhibition,[9]; at 11.0 µM,-28%
same,growth inhibition,[9]; at 33.0 µM,-27%
same,growth inhibition,[9]; at 100.0 µM,-11%
same,growth inhibition,[10]; [16],50%
same,growth inhibition,[10]; [17],34%
same,growth inhibition,[10]; at 50.0 µM,74.8% (active)
same,growth inhibition,[11]; at 1.2 µM,14%
same,growth inhibition,[11]; at 3.7 µM,23%
same,growth inhibition,[11]; [16],39%
same,growth inhibition,[11]; at 11.0 µM,15%
same,growth inhibition,[11]; at 33.0 µM,27%
same,growth inhibition,[11]; [17],12%
same,growth inhibition,[11]; at 50.0 µM,57.3%
same,growth inhibition,[11]; at 100.0 µM,31%
same,growth inhibition,[12]; at 1.2 µM,-18%
same,growth inhibition,[12]; at 3.7 µM,-16%
same,growth inhibition,[12]; at 11.0 µM,-19%
same,growth inhibition,[12]; at 33.0 µM,-22%
same,growth inhibition,[12]; at 100.0 µM,-25%
same,growth inhibition,[13]; at 1.2 µM,-19%
same,growth inhibition,[13]; at 3.7 µM,-11%
same,growth inhibition,[13]; at 11.0 µM,-13%
same,growth inhibition,[13]; at 33.0 µM,-16%
same,growth inhibition,[13]; at 100.0 µM,-21%
same,growth inhibition,[14]; at 1.2 µM,-17%
same,growth inhibition,[14]; at 3.7 µM,-20%
same,growth inhibition,[14]; at 11.0 µM,-12%
same,growth inhibition,[14]; at 33.0 µM,-23%
same,growth inhibition,[14]; at 100.0 µM,-24%
same,growth inhibition,[15]; at 1.2 µM,-10%
same,growth inhibition,[15]; at 3.7 µM,-15%
same,growth inhibition,[15]; at 11.0 µM,-22%
same,growth inhibition,[15]; at 33.0 µM,-21%
same,growth inhibition,[15]; at 100.0 µM,-9%
